Reference: PubChem BioAssay (NCI)
This is part of a sample that, as a whole, favours compounds with a hit. Of some 83,000 tested, about 20% had one in any assay.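 For each line, cells grew in 96-well plates with the test compound present at a single concentration for 48 hours.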 Calls of active or inactive are those of the source. The calls were made as follows: active = growth percent below 10; inactive = the rest.

Legend:
Test in all cases: NCI-60 one-dose screen, 48 h (100 = growth as untreated, 0 = no growth, -100 = all killed)
Conditions in all cases: 10 µM unless noted
DU-145 prostate = system: DU-145 prostate
K-562 leukemia = system: K-562 leukemia
MALME-3M melanoma = system: MALME-3M melanoma
MDA-MB-231 breast = system: MDA-MB-231 breast
RXF 393 renal = system: RXF 393 renal
SF-268 CNS = system: SF-268 CNS
SF-295 CNS = system: SF-295 CNS
SF-539 CNS = system: SF-539 CNS
UACC-257 melanoma = system: UACC-257 melanoma
M14 melanoma = system: M14 melanoma

Measured: growth

Cn1cc(-c2cc(N)n3nc(-c4c[nH]c5ccccc45)cc3n2)c2cc(Cl)ccc21
active: DU-145 prostate -62.6% | K-562 leukemia 7.97% | MALME-3M melanoma -78% | MDA-MB-231 breast -85.5% | RXF 393 renal -84.7% | SF-268 CNS -46.3% | SF-295 CNS -88% | SF-539 CNS -92.2% | UACC-257 melanoma -84.3% | M14 melanoma -75.5%

O=C(c1cc2cc(OCCCN3CCC3)ccc2[nH]1)N1C[C@@H](CCl)c2c1cc(OCc1ccccc1)c1ccccc21
active: DU-145 prostate -29.5% | K-562 leukemia 0.535% | MALME-3M melanoma -73.9% | MDA-MB-231 breast -41.4% | RXF 393 renal -80.8% | SF-268 CNS 0.226% | SF-295 CNS -4.45% | SF-539 CNS -79.8% | UACC-257 melanoma -23.1% | M14 melanoma -79.3%

O=C(Nc1nc2ccc([N+](=O)[O-])cc2s1)Nc1ccc(Cl)cc1Cl
inactive: DU-145 prostate 64.1% | K-562 leukemia 24.6% | MALME-3M melanoma 52.4% | RXF 393 renal 20% | SF-268 CNS 66.1% | SF-295 CNS 17.2% | SF-539 CNS 11.7% | UACC-257 melanoma 60.3% | M14 melanoma 77.9%
active: MDA-MB-231 breast 1.5%

NC(=Nc1ccc(OCCCCCCCCn2cnnn2)cc1)c1ccccc1
inactive: K-562 leukemia 15.4% | MALME-3M melanoma 46.3% | MDA-MB-231 breast 11.8% | SF-268 CNS 38.8% | UACC-257 melanoma 49.7% | M14 melanoma 18.1%

COc1ccc(C2=Nc3c(N)nc(N)nc3NC(c3ccc(Oc4nc(Nc5ccc(F)cc5)nc(N(C)C)n4)c(OC)c3)C2)cc1 (stereo unspecified)
inactive: DU-145 prostate 68.8% | K-562 leukemia 29.5% | MALME-3M melanoma 83.1% | MDA-MB-231 breast 43.3% | RXF 393 renal 12.1% | SF-268 CNS 61.6% | SF-295 CNS 85.7% | SF-539 CNS 71.9% | UACC-257 melanoma 70.5% | M14 melanoma 93.4%

COc1cccc(NC(=O)c2ccc(NC(=O)CCl)s2)c1
inactive: DU-145 prostate 88.1% | MALME-3M melanoma 45.5% | RXF 393 renal 56.9% | SF-268 CNS 45.7% | SF-295 CNS 65.4% | SF-539 CNS 38.4% | UACC-257 melanoma 27.7% | M14 melanoma 14.2%
active: K-562 leukemia 4.03% | MDA-MB-231 breast -26.5%

C=CCSc1nnc(-c2ccc(-c3nc4ccccc4[nH]3)cc2)o1
inactive: DU-145 prostate 77.1% | K-562 leukemia 46% | MALME-3M melanoma 77.4% | MDA-MB-231 breast 92.2% | RXF 393 renal 71.3% | SF-268 CNS 87.4% | SF-295 CNS 76.2% | SF-539 CNS 82.2% | UACC-257 melanoma 88.2% | M14 melanoma 73.5%

CNc1nc2ccccc2n2c(-c3ccc(O)c(O)c3)cnc12
inactive: K-562 leukemia 11.1% | MALME-3M melanoma 16% | MDA-MB-231 breast 20.9% | SF-295 CNS 11% | UACC-257 melanoma 57.1%
active: DU-145 prostate 2.32% | RXF 393 renal -4.31% | SF-268 CNS 5.12% | SF-539 CNS -43% | M14 melanoma -1%

O=C(c1ccc(O)cc1)C1[C@H](c2ccc(Cl)cc2)[C@@H](c2ccccc2)NC12C(=O)Nc1ccccc12 (stereo partly specified)
inactive: DU-145 prostate 20.5% | SF-268 CNS 22.4% | UACC-257 melanoma 77.7%
active: K-562 leukemia -8.58% | MALME-3M melanoma -40.2% | MDA-MB-231 breast -80.2% | RXF 393 renal -74% | SF-295 CNS -48.6% | SF-539 CNS -50.6% | M14 melanoma -27%

CC(=O)c1c2c(c3ccc4c5ccccc5ccc4n13)C(=O)c1ccccc1C2=O
inactive: DU-145 prostate 102% | K-562 leukemia 103% | MDA-MB-231 breast 77.3% | RXF 393 renal 59.6% | SF-268 CNS 98% | SF-295 CNS 92.5% | SF-539 CNS 77.6% | UACC-257 melanoma 97.5% | M14 melanoma 65.7%
active: MALME-3M melanoma -49.5%

O=C(NC(=S)N1CCN(c2ncnc3c2cnn3-c2ccccc2)CC1)c1ccc(F)cc1
inactive: DU-145 prostate 86.4% | K-562 leukemia 51.3% | MALME-3M melanoma 78.1% | MDA-MB-231 breast 84.2% | RXF 393 renal 77% | SF-268 CNS 80.2% | SF-295 CNS 69.3% | SF-539 CNS 73.8% | UACC-257 melanoma 89% | M14 melanoma 86.8%

N#Cc1c(NC(=O)N2CCOCC2)n(-c2ccc(OC(F)(F)F)cc2)c2cc(F)ccc12
active: K-562 leukemia 8.91%
inactive: DU-145 prostate 100% | MALME-3M melanoma 94.5% | MDA-MB-231 breast 73.7% | RXF 393 renal 95.2% | SF-268 CNS 114% | SF-295 CNS 87.7% | SF-539 CNS 87.7% | UACC-257 melanoma 102% | M14 melanoma 96.7%

COc1ccc(-c2cc(-c3ccccc3)c(C#N)c(=O)[nH]2)cc1S(N)(=O)=O
active: MDA-MB-231 breast -18.1%
inactive: DU-145 prostate 103% | K-562 leukemia 109% | MALME-3M melanoma 97.9% | RXF 393 renal 100% | SF-268 CNS 101% | SF-295 CNS 108% | SF-539 CNS 96.3% | UACC-257 melanoma 98.9% | M14 melanoma 99.7%

CN(C)CCCc1ccc(Nc2cnn(C)c(=O)c2Cl)cc1
inactive: DU-145 prostate 116% | K-562 leukemia 89.8% | MALME-3M melanoma 88.8% | MDA-MB-231 breast 108% | RXF 393 renal 90.2% | SF-268 CNS 113% | SF-295 CNS 89.2% | SF-539 CNS 94% | UACC-257 melanoma 98.5% | M14 melanoma 100%

Cc1nc(N)ncc1-c1ccc2ncnc(N3CCc4cc(F)c(Cl)cc43)c2c1
inactive: DU-145 prostate 47.3% | K-562 leukemia 61.7% | MALME-3M melanoma 91.9% | MDA-MB-231 breast 35.3% | RXF 393 renal 14.6% | SF-268 CNS 45.9% | SF-295 CNS 84.9% | SF-539 CNS 67% | UACC-257 melanoma 105% | M14 melanoma 102%

Cc1nn(-c2ccccc2)c2nc(C)n(CC(=O)N/N=C/c3ccccc3O)c(=O)c12
active: UACC-257 melanoma 2.59% | M14 melanoma 2.09%
inactive: DU-145 prostate 48.9% | K-562 leukemia 18.4% | MALME-3M melanoma 47.4% | MDA-MB-231 breast 34.2% | RXF 393 renal 25.9% | SF-268 CNS 47.6% | SF-295 CNS 23.6% | SF-539 CNS 21.8%

CC(C)CN1C(=O)/C(=C\C(=O)c2cc3ccccc3oc2=O)c2ccccc21
active: K-562 leukemia 1.97%
inactive: DU-145 prostate 98.3% | MALME-3M melanoma 59% | MDA-MB-231 breast 87.5% | RXF 393 renal 85.4% | SF-268 CNS 106% | SF-295 CNS 105% | SF-539 CNS 102% | UACC-257 melanoma 106% | M14 melanoma 85%

COc1cc(-c2ccc3ncnc(N4CCc5ccc(Cl)cc54)c3c2)cnc1Cl
active: RXF 393 renal -4.17%
inactive: DU-145 prostate 10.6% | K-562 leukemia 23.1% | MALME-3M melanoma 34.9% | MDA-MB-231 breast 30.8% | SF-268 CNS 40.2% | SF-295 CNS 35% | SF-539 CNS 24.8% | UACC-257 melanoma 59.2% | M14 melanoma 29.8%

NS(=O)(=O)c1cccc(Nc2nc(SCC(=O)c3ccc(F)cc3)nc3ccccc23)c1
inactive: MALME-3M melanoma 10.6% | RXF 393 renal 38.9% | UACC-257 melanoma 14.4% | M14 melanoma 23.3%
active: DU-145 prostate 9.74% | K-562 leukemia 8.34% | MDA-MB-231 breast 7.12% | SF-268 CNS 8.21% | SF-295 CNS -5.65% | SF-539 CNS 8.17%

COC(=O)c1cc(C(=O)CBr)n2c1ccc1c3ccccc3ccc12
inactive: DU-145 prostate 69.3% | K-562 leukemia 43% | MALME-3M melanoma 51.2% | MDA-MB-231 breast 69.8% | RXF 393 renal 67% | SF-268 CNS 74.7% | SF-295 CNS 37.2% | SF-539 CNS 43.6% | UACC-257 melanoma 82.6% | M14 melanoma 69.5%
